# Bioassay records from PubChem.
# The full list was thinned out, with hits kept by preference.
# ERK EGF block – blocks ERK signaling stimulated by EGF. HEK293-V1b, EGF-stimulated phospho-ERK AlphaScreen. Potency, µM (series often up to 11.5 µM), most hits filed as inhibitors. 0.41% of 130,000 active. AID 1454; active = well fitted inhibition curve with a large enough effect; also: nearly all actives have a fitted effect of over 55% in size
#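 HEK293 cells stably expressing V1b receptor, serum-reduced (1% FBS) overnight, pretreated 30 min with compound, then stimulated 5 min with 25 nM EGF; phospho-ERK detected by AlphaScreen SureFire. AC50 from Hill fits, normalized to DMSO and EGF.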
# Hits are given with their value; - = inactive.
SMILES,ERK EGF block
CSc1nn2c(C(F)(F)F)cc(C(F)(F)F)nc2c1C(N)=O,-
O=C(c1cc([N+](=O)[O-])cc([N+](=O)[O-])c1)N(c1ccccn1)c1ccccn1,-
COc1ccc(Nc2c(C)cccc2C)cc1,-
Cc1cccc(C)c1NC(=O)c1cccc2c1-c1ccccc1C2=O,-
O=C(O)c1ccc(/C=N/N2CCN(Cc3ccc(Cl)cc3)CC2)cc1,-
CCCCCc1cc(=O)oc2c(C(CCN3CCCC(C)C3)c3cc(OC)c(OC)c(OC)c3)c(OC)cc(OC)c12 (configuration not stated),40µM
O=c1ccn(C2OC(COP(=O)(O)OP(=O)(O)OP(=O)(O)O)C(O)C2O)c(=O)[nH]1 (configuration not stated),-
O=C(CSc1nncn1-c1cccnc1)N(c1ccccc1)c1ccccc1,-
CC1=NN(c2ccccc2)C(=O)/C1=C/c1c(O)n(-c2ccc(F)cc2)[nH]c1=O,-
COc1ccc(CCC(=O)N/N=C\c2cccs2)cc1,-
C/C(=N\NC(=O)c1cc(-c2cccs2)nc2ccccc12)c1ccccn1,-
Cc1cccn2c1nc(=S)n2C(=O)c1ccco1,-
C=C[C@H]1CCC=C2C(=O)CCC[C@@H]21,-
COc1ccccc1NC1=C(Cl)C(=O)N(c2ccccc2)C1=O,-
C=C/C(C)=C/[C@@]1(C)SC(=O)C(C)=C1O,-
COc1cc(/C=N/Nc2nc(-c3ccc(S(=O)(=O)N(C)C)cc3)cs2)ccc1O,8.91µM
C/C(=C\c1ccccc1)CN1CCN(Cc2ccc(C)o2)C(CCO)C1 (configuration not stated),-
O=C(CN1CCSC1=NCc1ccccc1)c1ccc(Cl)c(Cl)c1,-
CCNc1c([N+](=O)[O-])c(=O)oc2ccccc12,-
COc1ccccc1/C=C/C=N\N1CCN(Cc2ccccc2Cl)CC1,18µM
CC1(C)CC[C@]2(C(=O)O)CC[C@]3(C)C(=CC[C@@H]4[C@@]5(C)CC[C@H](O)C(C)(C)[C@@H]5CC[C@]43C)[C@@H]2C1,-
COc1ccccc1NS(=O)(=O)c1ccc(OC)c([N+](=O)[O-])c1,-
CCN1CCCC1Cn1c(-c2ccccc2)nc2c(NC3CCCCC3)nc(C)nc21 (configuration not stated),-
O=[N+]([O-])c1ccccc1N/N=C/c1cccc(O)c1O,-
CC#CCOC(=O)c1c(C)nc2sc3c(c2c1N)CC[C@@H](O)C3,-
SMILES,ERK EGF block
CN1/C(=C\C=O)C(C)(C)c2ccccc21,-
C[C@@H](C(=O)N[C@@H](Cc1ccccc1)C(=O)O)n1nnc2ccccc2c1=O,-
Cc1cc(C)c(-n2nnnc2SCC(=O)c2cccs2)c(C)c1,-
CC1C/C(=N/Nc2ccc([N+](=O)[O-])cc2[N+](=O)[O-])CC(C)(C)C1 (configuration not stated),13µM
COc1cccc([C@@H]2Oc3ccc(Br)cc3C(=O)[C@H]2OC(=O)Nc2cc(OC)c(OC)c(OC)c2)c1,-
COc1ccc(/C=N/Nc2nc(-c3cccc(S(=O)(=O)N4CCCC4)c3)cs2)cc1OC,-
c1ccc(Nc2ncnc3ccc(-c4ccc5c(c4)OCO5)cc23)cc1,2.8µM
CCn1c(SCc2nc3scc(-c4ccccc4)c3c(=O)[nH]2)nnc1-c1cccs1,25µM
CC1(C)Cc2c(c(N3CCOCC3)nc3sc(C(=O)N4CCCCC4)c(N)c23)CO1,-
O=C1/C(=C/c2ccccn2)SC(=S)N1c1cccc(O)c1,-
COc1ccccc1C(=O)/C=C/c1ccc(N2CCCCC2)c([N+](=O)[O-])c1,15.8µM
COc1ccc(N2CCN(C(=S)NCc3ccc(C)cc3)CC2)cc1,-
O=C1c2cccc(Sc3ccccc3)c2C(=O)c2c(Sc3ccccc3)cccc21,7.08µM
Cc1ccc2c(c1)S/C(=C/c1ccc[n+](C)c1)N2CCO,-
Cc1ccnc(NC(c2ccsc2)c2ccc3ccc(C)nc3c2O)c1 (configuration not stated),31.6µM
C#CCn1cc(/C=N/Nc2nc3ccccc3[nH]2)c2ccccc21,25µM
COC(=O)c1c(NC(=O)c2ccc(OC(C)C)cc2)sc2c1CC(C)(C)NC2(C)C,28µM
CNc1ccnc(-c2ccccc2C(F)(F)F)n1,-
C=CC1=C(C)C2=Cc3c(C=C)c(C)c4[n]3[Sn+2][n]3c(c(C)c(CCC(=O)O)c3=CC3=NC(=C4)C(C)=C3CCC(=O)O)=CC1=N2,-
CCc1cccc(Nc2cc(C)nc3ncnn23)c1,-
N[C@](CC1c2ccccc2Oc2ccccc21)(C(=O)O)[C@@H]1C[C@@H]1C(=O)O,-
CN(C)CCOC(c1ccc(Cl)cc1)c1ccccn1 (configuration not stated),-
C/C(=N\Nc1ccc(S(=O)(=O)Nc2ccccc2)cc1[N+](=O)[O-])c1ccncc1,-
CCCCCCCCCCCCC/C=C/[C@@H](O)C(CO)NC(C)=O (some centres not stated),-
CCOC(=O)C1=C(O)C(=O)N(c2ccccc2)C1c1cccc([N+](=O)[O-])c1 (configuration not stated),-
SMILES,ERK EGF block
O=C(/C=C/c1ccccc1O)c1ccc(Cl)cc1,40µM
CCN(CC)c1ccc(/C=N/N2C(=O)c3ccccc3C2=O)c(O)c1,-
N[C@H](Cc1ccc(O)c(O)c1)C(=O)O,-
CC(/C=C/c1ccccc1)=N/NC(=O)C(O)c1ccccc1 (configuration not stated),-
CCN(CC)CCC(=O)Nc1cccc2c1C(=O)c1ccccc1C2=O,-
CCOc1ccc(C(=O)NC2=NCCS2)cc1,-
C=CCOCCN(CC)CC,-
Cc1cnc(CN(C)Cc2nc(Cc3cccc(C(F)(F)F)c3)no2)[nH]1,-
O=c1cnc2cnc(Oc3ccccc3)nc2n1Cc1ccc(F)cc1,-
Nc1nc(-c2ccccc2)c(-c2ccc([N+](=O)[O-])cc2)s1,25.1µM
CN1Cc2c(N3CCOCC3)nc3sc(C(=O)c4ccc(Br)cc4)c(N)c3c2CC1(C)C,35µM
CC1(C)CC[C@]2(C(=O)O)CC[C@@]3(C)C(=CCC4[C@@]5(C)CCC(O)[C@@](C)(CO)C5CC[C@@]43C)C2C1 (some centres not stated),-
O=C(Nc1cccc(F)c1)N1CC[C@@]2(CCCN(C(=O)c3ccco3)C2)C1,-
CCN(CC)S(=O)(=O)c1ccc(OC)c(NC(=O)c2cn(CC)c3nc(C)ccc3c2=O)c1,-
Cc1cccc2sc(NNC(=O)c3cc(-c4cccs4)nc4ccccc34)nc12,13µM
CCOc1cc(/C=C/c2cc(C(=O)O)c3ccccc3n2)ccc1OC,-
COc1cccc(OC)c1C1=NC(C)(C)CO1,-
CC(/C=C/c1ccccc1)=N/NC(=O)c1cc([N+](=O)[O-])cc([N+](=O)[O-])c1,-
CN1CCN(C(=S)NC(=O)c2cccc(S(=O)(=O)N(C)C)c2)CC1,-
CC(=O)OC1C=C[C@]2(C)C(CC(OC(C)=O)[C@@]3(C)C4=CC(=O)OC(c5ccoc5)[C@]4(C)CCC23)C1(C)C (some centres not stated),-
COc1ccc(CNC(=O)Nc2cc(C)ccc2C)cc1,-
COC(CNC(=O)C(C)n1nc(C)c2ccccc21)OC (configuration not stated),-
COc1ccc(Nc2ncnc3ccc([N+](=O)[O-])cc23)c(OC)c1,-
Cn1c(CNC2CCCCC2)nc2ccccc21,-
COc1cc(/C=C/c2cc(C(=O)O)c3ccccc3n2)cc(OC)c1O,32µM
CC(=O)OC1CCC23CC1(C)CCC2C(C)(C)CC3OC(C)=O (configuration not stated),-
COc1ccccc1-c1csc(NC(=O)c2ccc(N3C(=O)CCC3=O)cc2)n1,28µM
O=C(O)c1cn(C2CC2)c2cc(N3CCNCC3)c(F)cc2c1=O,-
CCNC(=O)[C@H](C)/C=C/C(NC(=O)OCc1ccccc1)c1ccc(C(=O)OC)cc1 (some centres not stated),-
CCN1C(=O)CS/C1=N\S(=O)(=O)c1ccc(Cl)cc1,-
